Records with an inconclusive call do not appear. A number with no mark means an inactive call. Calls of active or inactive are those of the source. Calls come from the whole dose curve; as a rule, active = well fitted activation curve with a large enough effect in the repeat runs; inconclusive = weak or mixed curves; inactive = flat fitted curve, though single readings scatter.
experiment: A CellTox Green Cytotoxicity Assay to monitor cytotoxicity in HEK293 cells - 40 hour (AID 1224871); conditions: CellTox Green fluorescence; series mostly up to 76.8 µM; cytotoxicity increase: at the top concentration; note: nearly all actives have a fitted effect of over 45% in size
Source text: National Center for Advancing Translational Sciences [NCATS]
NIH Chemical Genomics Center [NCGC]
U.S. Environmental Protection Agency [EPA]
National Institutes of Environmental Health Sciences [NIEHS]
National Toxicology Program [NTP]
Cell-based models are critical for drug discovery. Determining the natural cytotoxic effects resulting from test compounds is an essential research activity. A CellTox Green Cytotoxicity Assay to monitor cytotoxicity in real time of continues cell culture during 40 hours of the compound treatment was used to screen Tox21 10K library compounds in Hek293 cells. CellTox Green Cytotoxicity Assay is a nonlytic, homogeneous, biofluorescent method to measure cytotoxicity in cell culture after experimental manipulation. The assay system uses a proprietary asymmetric cyanine dye that is excluded from viable cells but preferentially stains the dead cell's DNA. […] Viable cells produce no appreciable increases in fluorescence. Therefore, the fluorescence signal produced by the binding interaction with dead cell DNA is proportional to cytotoxicity.
The mixture of Hek293 cell suspension and reagents were dispensed at 600cells/6 ul/well in 1536-well tissue culture treated black solid bottom plates using a Multidrop dispenser. After the assay plates were incubated at a 37 C/5% CO2 incubator for 5 hours, 23 nL of compounds dissolved in DMSO, positive and negative controls was transferred to the assay plate by a pintool work station. The plates were incubated at 37 C for 40 hours. The fluorescence intensity were measured at 0h, 8h, 16h, 24h, 32h and 40h time points using ViewLux plate reader during compound treatment.
% is set by controls: 0 for no effect and ±100 for the full control effect; potency is the fitted concentration of half-maximal effect.

Row | SMILES | cytotoxicity increase | Potency
1 | CC(=O)N/N=C/c1ccc([N+](=O)[O-])o1 | 0.949% [at 35.3 µM] | –
2 | CC(CC1c2ccccc2CCc2ccccc21)CN(C)C (stereo not given) | 15% [at 35.3 µM] | –
3 | Cc1ccc(CO)cc1 | 2.09% | –
4 | C=CCc1ccccc1OCC(O)CNC(C)C (stereo not given) | 6.62% [at 35.3 µM] | –
5 | CC(=O)Oc1ccc([N+](=O)[O-])cc1CCl | -11.1% | –
6 | O=C1NCCN1CCO | -5.05% | –
7 | OC(CCN1CCCC1)(c1ccccc1)C1CCCCC1 (stereo not given) | 0.673% [at 35.3 µM] | –
8 | O=C(O)CCC(=O)C(=O)O | -4.92% | –
9 | CC(C)=CCC1C(=O)N(c2ccccc2)N(c2ccccc2)C1=O | -5.29% [at 35.3 µM] | –
10 | CCOc1ccccc1O[C@H](c1ccccc1)[C@H]1CNCCO1 | -2.87% [at 35.3 µM] | –
11 | Oc1cccc(Nc2ccccc2)c1 | -0.578% | –
12 | C[C@@H]1CN(CCCn2c3ccccc3c3ccccc32)C[C@H](C)N1 | – | 23.9 µM (active)
13 | CCCCN(CCCC)C(C(N)=O)c1ccc(OC)cc1 (stereo not given) | -0.821% [at 35.3 µM] | –
14 | C[C@H]1C[C@H](O)c2ccsc2S1(=O)=O | -30.5% [at 35.3 µM] | –
15 | CCn1cc(C(=O)O)c(=O)c2cc(F)c(N3CCNCC3)cc21 | -8.02% [at 35.3 µM] | –
16 | Cc1ccccc1N=C(N)Nc1ccccc1C | -0.0652% | –
17 | O=C(/C=C/c1ccc(O)c(O)c1)O[C@@H]1C[C@@](OC(=O)/C=C/c2ccc(O)c(O)c2)(C(=O)O)C[C@@H](O)[C@@H]1O | -13% [at 35.3 µM] | –
18 | C[C@]12CC[C@@H]3c4ccc(O)cc4CC[C@H]3[C@@H]1CC[C@@H]2OC(=O)CCC1CCCC1 | – | 54.9 µM (active)
19 | CC1=Nc2ccc3ccccc3c2C1(C)C | 20.4% | –
20 | Oc1cccc(O)c1O | -2.78% | –

Row | SMILES | cytotoxicity increase | Potency
21 | NC(=O)c1ccncc1 | -4.26% | –
22 | CCOC(=O)[C@H](CCc1ccccc1)N[C@@H](C)C(=O)N(CC(=O)O)C1Cc2ccccc2C1 | -1.87% [at 35.3 µM] | –
23 | CC(C)C(O)(c1ccc(OC(F)(F)F)cc1)c1cncnc1 (stereo not given) | 5.9% | –
24 | CCCCCCCC/C=C\CCCCCCCCCCCC(=O)O | -4.41% | –
25 | COC(=O)CS | -7.02% | –
26 | C=C/C(C)=C/C/C=C(\C)CCC=C(C)C | -1.65% | –
27 | Cc1ccc(OC(=O)c2ccccc2O)cc1 | – | 49 µM (active)
28 | CC1=C(Br)C(=O)C(Br)=C/C1=C(/c1ccccc1S(=O)(=O)O)c1cc(Br)c(O)c(Br)c1C | -5.65% [at 35.3 µM] | –
29 | C=CC(=O)[O-].C=CC(=O)[O-].[Zn+2] | -6.2% | –
30 | O=C(CCc1ccc(O)cc1)c1c(O)cc(O)cc1O | 0.0725% | –
31 | CCC=CC#N | 1.7% | –
32 | CO[C@]1(NC(=O)CSC(F)F)C(=O)N2C(C(=O)O)=C(CSc3nnnn3CCO)CO[C@H]21 | -2.39% [at 35.3 µM] | –
33 | CC1(C)O[C@@H]2C[C@H]3[C@@H]4C[C@H](F)C5=CC(=O)C=C[C@]5(C)[C@H]4[C@@H](O)C[C@]3(C)[C@]2(C(=O)CO)O1 | -8.97% [at 35.3 µM] | –
34 | Cc1ccco1 | -0.721% | –
35 | O=C(Nc1cccc2c(=O)cc(-c3nn[nH]n3)oc12)c1ccc(OCCCCc2ccccc2)cc1 | 2.74% [at 35.3 µM] | –
36 | CC[N+](CC)(CCNC(=O)C(=O)NCC[N+](CC)(CC)Cc1ccccc1Cl)Cc1ccccc1Cl | 11.3% [at 35.3 µM] | –
37 | CCOC(=O)/C=C/C(=O)OCC | -7.44% | –
38 | O=C(O)CCc1nc(-c2ccccc2)c(-c2ccccc2)o1 | -25.5% [at 35.3 µM] | –
39 | CCN(CC)CCNC(=O)COc1ccc(OC)cc1 | 8.84% [at 35.3 µM] | –
40 | CN1C(=O)N(c2ccccc2Br)Cc2cnc(Nc3ccc4c(c3)OCC(CO)O4)nc21 (stereo not given) | 0.363% | –

From PubChem BioAssay (Tox21)
